# Key:
# Settings in all cases: inducer concentration 5 mM; 6 h; Cupriavidus necator H16; minimal medium + 0.4% gluconate
# [1] = system: HpdR/P_H16_RS18295 3-hydroxypropanoate biosensor (pEH010); assay: relative induction of RFP reporter vs primary effector (background-corrected); higher = stronger activation of the biosensor
# Description: (§1)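 C. necator H16 strains, each carrying one of 21 transcription factor/inducible promoter–mRFP biosensor plasmids, were grown in minimal medium in 96-well plates (robotic platform). Each was exposed to 46 structurally or metabolically related compounds at 5 mM at 30 °C. OD-normalised RFP fluorescence was read 6 h later and expressed as relative induction (%) = 100 × (FL compound − FL uninduced)/(FL primary inducer − FL uninduced); mean of n=4.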
# [2] = system: AcoR/P_H16_RS19445 acetoin biosensor (pEH052); assay: as above
# Description: as §1
# [3] = system: AraC/P_araBAD L-arabinose biosensor (pEH176); assay: as above
# Description: as §1
# [4] = system: BenM/P_H16_RS09790 benzoate biosensor (pEH148); assay: as above
# Description: as §1
# [5] = system: FdsR/P_H16_RS03165 formate biosensor (pEH134); assay: as above
# Description: as §1
# [6] = system: GabR/P_H16_RS23655 GABA biosensor (pEH256); assay: as above
# Description: as §1
# [7] = system: KynR/P_H16_RS14030 L-kynurenine biosensor (pEH136); assay: as above
# Description: as §1
# [8] = system: NahR/P_H16_RS08125 salicylate biosensor (pEH042); assay: as above
# Description: as §1
# [9] = system: OapR/P_H16_RS01330 beta-alanine biosensor (pEH147); assay: as above
# Description: as §1
# [10] = system: PcaQ/P_H16_RS30145 3,4-dihydroxybenzoate biosensor (pEH161); assay: as above
# Description: as §1
# [11] = system: PhgR/P_H16_RS05530 phenylglyoxylate biosensor (pEH155); assay: as above
# Description: as §1
# [12] = system: PhhR/P_H16_RS18365 L-phenylalanine biosensor (pEH137); assay: as above
# Description: as §1
# [13] = system: SauR/P_H16_RS13695 sulfonatoacetate biosensor (pEH157); assay: as above
# Description: as §1
# [14] = system: TtdR/P_H16_RS10665 tartrate biosensor (pEH083); assay: as above
# Description: as §1
# [15] = system: XdhR/P_H16_RS05055 xanthine biosensor (pEH154); assay: as above
# Description: as §1
# [16] = system: heterologous inducible system pEH002 (rhamnose/acrylate/cumate/itaconate set); assay: as above
# Description: as §1
# [17] = system: heterologous inducible system pEH020 (rhamnose/acrylate/cumate/itaconate set); assay: as above
# Description: as §1
# [18] = system: heterologous inducible system pEH040 (rhamnose/acrylate/cumate/itaconate set); assay: as above
# Description: as §1
# [19] = system: heterologous inducible system pEH086 (rhamnose/acrylate/cumate/itaconate set); assay: as above
# Description: as §1
# [20] = system: AcoR/P_H16_RS19445 acetoin biosensor (pEH052); assay: relative induction of RFP reporter vs primary effector; higher = stronger activation
# Description: (§2)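 Orthogonality screen of 21 primary inducers against 21 transcription factor/inducible promoter–mRFP biosensors in C. necator H16 in minimal medium, robotic 96-well format, 5 mM inducer, 30 °C. OD-normalised RFP fluorescence was read 6 h later and expressed as relative induction (%) = 100 × (FL compound − FL uninduced)/(FL primary inducer − FL uninduced); mean of n=4. Cognate pairs (100% by definition) omitted.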
# [21] = system: AraC/P_araBAD L-arabinose biosensor (pEH176); assay: as above
# Description: as §2
# [22] = system: BadR/P_H16_RS27200 cyclohexanecarboxylate biosensor (pEH159); assay: as above
# Description: as §2
# [23] = system: BenM/P_H16_RS09790 benzoate biosensor (pEH148); assay: as above
# Description: as §2
# [24] = system: FdsR/P_H16_RS03165 formate biosensor (pEH134); assay: as above
# Description: as §2
# [25] = system: GabR/P_H16_RS23655 GABA biosensor (pEH256); assay: as above
# Description: as §2
# [26] = system: HpdA/P_H16_RS24175 L-tyrosine biosensor (pEH158); assay: as above
# Description: as §2
# [27] = system: NahR/P_H16_RS08125 salicylate biosensor (pEH042); assay: as above
# Description: as §2
# [28] = system: PcaQ/P_H16_RS30145 3,4-dihydroxybenzoate biosensor (pEH161); assay: as above
# Description: as §2
# [29] = system: PhgR/P_H16_RS05530 phenylglyoxylate biosensor (pEH155); assay: as above
# Description: as §2
# [30] = system: SauR/P_H16_RS13695 sulfonatoacetate biosensor (pEH157); assay: as above
# Description: as §2
# [31] = system: TtdR/P_H16_RS10665 tartrate biosensor (pEH083); assay: as above
# Description: as §2
# [32] = system: XdhR/P_H16_RS05055 xanthine biosensor (pEH154); assay: as above
# Description: as §2
# [33] = system: heterologous L-rhamnose-inducible system; assay: as above
# Description: as §2
# [34] = system: heterologous acrylate-inducible system; assay: as above
# Description: as §2
# [35] = system: heterologous cumate-inducible system; assay: as above
# Description: as §2
# [36] = system: heterologous itaconate-inducible system; assay: as above
# Description: as §2
# [37] = system: OapR/P_H16_RS01330 beta-alanine biosensor (pEH147); assay: as above
# Description: as §2
# 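Wherever relative induction of RFP reporter vs primary effector (background-corrected) is given: RFP excited at 585 nm with emission read at 620 nm, culture medium blanks subtracted from fluorescence and absorbance prior to normalisation.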
compound,measurement,setting,value
CCC(=O)O,relative induction of RFP reporter,[1],0.144%
O=C(O)/C=C/C(=O)O [fumarate],relative induction of RFP reporter,[2],-1.09%
same,relative induction of RFP reporter,[3],0.0135%
same,relative induction of RFP reporter,[4],0.214%
same,relative induction of RFP reporter,[5],12.2%
same,relative induction of RFP reporter,[6],-0.753%
same,relative induction of RFP reporter,[1],0.112%
same,relative induction of RFP reporter,[7],-0.13%
same,relative induction of RFP reporter,[8],-0.00283%
same,relative induction of RFP reporter,[9],0.456%
same,relative induction of RFP reporter,[10],0.0475%
same,relative induction of RFP reporter,[11],-0.207%
same,relative induction of RFP reporter,[12],0.00492%
same,relative induction of RFP reporter,[13],0.00629%
same,relative induction of RFP reporter,[14],0.78%
same,relative induction of RFP reporter,[15],0.739%
same,relative induction of RFP reporter,[16],0.00534%
same,relative induction of RFP reporter,[17],-0.346%
same,relative induction of RFP reporter,[18],-1.36%
same,relative induction of RFP reporter,[19],0.533%
NCCC(=O)O [β-alanine],relative induction of RFP reporter,[20],-2.32%
same,relative induction of RFP reporter,[21],-0.0067%
same,relative induction of RFP reporter,[22],-0.428%
same,relative induction of RFP reporter,[23],-0.0408%
same,relative induction of RFP reporter,[24],-3.65%
same,relative induction of RFP reporter,[25],-1.1%
same,relative induction of RFP reporter,[26],-0.165%
same,relative induction of RFP reporter,[27],0.0063%
same,relative induction of RFP reporter,[28],-0.208%
same,relative induction of RFP reporter,[29],-0.344%
same,relative induction of RFP reporter,[30],-0.0116%
same,relative induction of RFP reporter,[31],0.268%
same,relative induction of RFP reporter,[32],-0.793%
same,relative induction of RFP reporter,[33],0.0016%
same,relative induction of RFP reporter,[34],-2.33%
same,relative induction of RFP reporter,[35],-1.44%
same,relative induction of RFP reporter,[36],-0.489%
NC(=O)CC[C@H](N)C(=O)O [L-glutamine],relative induction of RFP reporter,[2],-1.76%
same,relative induction of RFP reporter,[3],-0.022%
same,relative induction of RFP reporter,[4],-0.0444%
same,relative induction of RFP reporter,[5],4.9%
same,relative induction of RFP reporter,[6],-2.05%
same,relative induction of RFP reporter,[1],-0.13%
same,relative induction of RFP reporter,[7],-0.513%
same,relative induction of RFP reporter,[8],0.00325%
same,relative induction of RFP reporter,[9],-0.494%
same,relative induction of RFP reporter,[10],-0.146%
same,relative induction of RFP reporter,[11],-0.333%
same,relative induction of RFP reporter,[12],-0.432%
same,relative induction of RFP reporter,[13],0.0183%
same,relative induction of RFP reporter,[14],0.541%
same,relative induction of RFP reporter,[15],-0.666%
same,relative induction of RFP reporter,[16],0.00684%
same,relative induction of RFP reporter,[17],-0.587%
same,relative induction of RFP reporter,[18],-2.02%
same,relative induction of RFP reporter,[19],0.168%
O=CO [formate],relative induction of RFP reporter,[20],-0.63%
same,relative induction of RFP reporter,[21],-0.0317%
same,relative induction of RFP reporter,[22],-0.738%
same,relative induction of RFP reporter,[23],0.0137%
same,relative induction of RFP reporter,[25],-0.53%
same,relative induction of RFP reporter,[26],-0.107%
same,relative induction of RFP reporter,[27],0.0105%
same,relative induction of RFP reporter,[37],0.208%
same,relative induction of RFP reporter,[28],-0.0432%
same,relative induction of RFP reporter,[29],-0.511%
same,relative induction of RFP reporter,[30],0.0555%
same,relative induction of RFP reporter,[31],0.287%
same,relative induction of RFP reporter,[32],-0.347%
same,relative induction of RFP reporter,[33],0.0165%
same,relative induction of RFP reporter,[34],-0.251%
same,relative induction of RFP reporter,[35],-0.422%
same,relative induction of RFP reporter,[36],0.516%
